Assay outcomes: PubChem BioAssay, several laboratories
SENP8 block-1: human SENP8 protease inhibitors, primary screen, biochemical, fluorescence, Nedd8 protein substrate, uHTS | inhibition, % at 20 µM | 360,000 compounds, 0.64% hits | AID 602440, 2012 | recombinant SENP8 | Sentrin-specific protease 8 (Homo sapiens), Q96LD8; in the data active = inhibition mostly above about 40%, no sharp cut-off; inactive = mostly below about 27%
Target sequence (Q96LD8 whole entry, looked up): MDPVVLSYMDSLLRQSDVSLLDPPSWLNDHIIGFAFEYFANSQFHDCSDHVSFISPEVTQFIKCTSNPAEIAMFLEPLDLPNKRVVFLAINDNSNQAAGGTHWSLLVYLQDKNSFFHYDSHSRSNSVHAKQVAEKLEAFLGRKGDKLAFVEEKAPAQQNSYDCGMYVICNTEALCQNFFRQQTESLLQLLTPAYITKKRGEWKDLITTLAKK
SENP8 block-2: SENP8 protease inhibitors, primary screen, biochemical, luminescence | Sentrin-specific protease 8 (Homo sapiens), Q96LD8 | purified SENP8, Z-RLRGG-aminoluciferin cleavage | inhibition, % at 10 µM | 330,000 compounds, 1.2% hits | AID 2540, 2010; in the data active = inhibition above about 50%
EBI2 block: EBI2 receptor antagonists, beta-arrestin recruitment, primary screen, cell-based, luminescence, 7a,25-OHC stimulation, uHTS; 360,000 compounds, 0.81% hits; inhibition, % at 5 µM; 7a,25-OHC stimulated; G-protein coupled receptor 183 (Homo sapiens), P32249; in the data active = inhibition above about 38%;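 also: enzyme fragment complementation signal reports receptor beta-arrestin coupling in cells; 0% = agonist plus DMSO wells and 100% = wells without agonist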
SENP7 inh: SENP7 protease inhibitors, primary screen, biochemical, luminescence, uHTS; 330,000 compounds, 1.5% hits; inhibition, % at 5 µM; recombinant SENP7, Z-RLRGG-aminoluciferin luminescence, 40 min;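 active = inhibition above about 50% at the single test dose, limit read from the data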;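 also: plate controls were DMSO with enzyme for no effect and no enzyme buffer wells for full effect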
Target sequence (Q9BQF6 706-1050 limits assumed): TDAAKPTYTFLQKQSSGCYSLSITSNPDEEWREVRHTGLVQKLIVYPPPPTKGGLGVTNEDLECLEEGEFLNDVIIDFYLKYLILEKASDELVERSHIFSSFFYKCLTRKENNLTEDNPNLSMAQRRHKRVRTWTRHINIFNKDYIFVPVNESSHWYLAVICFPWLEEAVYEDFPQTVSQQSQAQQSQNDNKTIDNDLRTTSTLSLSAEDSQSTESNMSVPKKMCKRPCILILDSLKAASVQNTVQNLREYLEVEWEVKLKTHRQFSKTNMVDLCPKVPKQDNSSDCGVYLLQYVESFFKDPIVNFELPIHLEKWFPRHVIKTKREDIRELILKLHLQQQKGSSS
AHR act: AHR activators, primary screen, cell-based, luminescence, luciferase reporter, human; Aryl hydrocarbon receptor (Homo sapiens), P35869; AHR-responsive luciferase reporter cells; activation, % at 5 µM; 320,000 compounds, 2.5% hits; AID 2796, 2010; in the data active = activation above about 47%;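 also: 0% = vehicle wells and 100% = reference agonist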
SENP6 inh: SENP6 protease inhibitors, primary screen, biochemical, luminescence, uHTS. inhibition, % at 10 µM. 330,000 compounds, 1.8% hits. Recombinant SENP6 catalytic domain, aminoluciferin luminescence. AID 2599, 2010;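 active = inhibition above about 50% at the single tested dose, limit read from the data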;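 also: plate controls were DMSO wells with enzyme for no effect and DMSO wells lacking enzyme for full effect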
SENP8 conf: SENP8 protease inhibitors, retest, confirmation, biochemical, luminescence, single concentration | Recombinant SENP8, Z-RLRGG-aminoluciferin luminescence, 60 min | inhibition, % at 12.5 µM | 6,200 compounds, 40% hits | shares compounds with SENP7 inh;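 active = mean inhibition across replicates above about 50%, limit read from the data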
SENP6 confirm: SENP6 protease inhibitors, confirmation, biochemical, luminescence, single concentration. 6,200 compounds, 58% hits. AID 488915, 2010. recombinant SENP6, Z-RLRGG-aminoluciferin luminescence. inhibition, % at 12.5 µM. shares compounds with SENP7 inh
SENP7 confirm: SENP7 protease inhibitors, retest, confirmation, biochemical, luminescence, single concentration; shares compounds with SENP7 inh; recombinant SENP7, Z-RLRGG-aminoluciferin luminescence, 40 min; inhibition, % at 12.5 µM; 6,200 compounds, 69% hits; AID 488917, 2010
Casp3 select: caspase-3 protease inhibitors, confirmation, selectivity assay for SENP inhibitor project, biochemical, single concentration. shares compounds with SENP7 inh. purified caspase-3, Z-DEVD-aminoluciferin luminescence, 60 min. inhibition, % at 12.5 µM. 6,200 compounds, 60% hits;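 active = mean inhibition above about 50%, limit read from the data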;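 also: plate controls were enzyme with DMSO for no effect and wells without caspase-3 for full effect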
Luc interf: luminescence interference (SENP counter-screen); shares compounds with SENP7 inh; Pre-incubated SENP8/Z-RLRGG-aminoluciferin, luciferase luminescence interference; inhibition, % at 12.5 µM; 6,200 compounds, 39% hits;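 active = mean inhibition above about 50% when retested at one dose, limit read from the data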;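 also: plate controls were DMSO wells with completed reaction for no effect and substrate without enzyme for full effect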
The depositor's hits bear a star; . = no result given. A selection: hits, their analogues and other compounds. The true share with any hit is near 5%.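 The calls were made as follows, unless noted: active = mean inhibition above about 50% in the one-dose retest (limit read from the data); inactive = the rest.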

SMILES	SENP8 block-1	SENP8 block-2	EBI2 block	SENP7 inh	AHR act	SENP6 inh	SENP8 conf	SENP6 confirm	SENP7 confirm	Casp3 select	Luc interf
CC1=CC(C)(C)NC(=S)N1CCO	10.4	.	-4.0	.	.	.	.	.	.	.	.
COc1cccc(-n2c(SCC(=O)NCC3CCCO3)nc3c(c2=O)SCC3)c1 (configuration not stated)	3.1	-1.3	-10.6	0.4	3.5	-0.5	.	.	.	.	.
Fc1cccc(NC(=S)N2CCc3ccccc32)c1	5.8	9.7	-1.7	2.2	.	56.9*	11.7	2.1	10.1	3.4	16.9
Clc1ccccc1-c1ncc(-c2ccccc2)o1	-415.7	87.5*	3.9	92.4*	34.5	90.6*	79.4*	91.5*	98.7*	79.2*	83.7*
COc1ccccc1CN=c1c([N+](=O)[O-])nn(-c2ccc3c(c2)OCCO3)n1O	26.1	22.5	-2.6	59.1*	13.9	46.2	-10.9	1.9	-9.0	7.5	0.5
CCN(CC)c1ccc(/C=N/NC(=O)c2ccoc2C)c(O)c1	-115.8	94.1*	7.1	100.5*	-6.0	98.0*	96.2*	97.7*	103.4*	40.2	4.7
Fc1cccc(/C=N/Nc2ccccn2)c1	7.8	55.4*	-9.4	74.0*	10.6	42.8	51.1*	79.0*	95.3*	76.7*	35.2
O=C(N/N=C/c1cc([N+](=O)[O-])ccc1O)c1ccc(COc2ccc3c(c2)CCC3)o1	5.1	0.4	6.3	-4.5	.	0.2	.	.	.	.	.
CC(=O)Nc1sc(C)c(C)c1C(=O)OCC(=O)N(CCC#N)c1cc(C)cc(C)c1	-60.5	-6.3	2.7	-0.7	.	-8.2	.	.	.	.	.
CCc1ccc(C(=O)/C=C/c2cnn(C)c2C)s1	-130.6	-15.9	6.8	13.1	-3.6	53.8*	5.6	-14.4	15.4	-6.1	18.9
c1ccc(NCc2cccnc2)cc1	35.0	-6.8	-1.5	-6.1	0.9	-22.3	.	.	.	.	.
O=C(Nc1cccc([N+](=O)[O-])c1)C1CCN(C(=O)Cc2ccccc2)CC1	11.6	4.6	-1.3	-10.3	4.8	8.6	.	.	.	.	.
COc1cc2[nH]c(C(=O)N3CCc4ccccc43)cc2c(OC)c1OC	-11.1	9.7	2.1	20.5	25.8	26.8	.	.	.	.	.
O=C(Nc1nc2ccccc2[nH]1)c1cc(F)cc(F)c1	-13.9	27.6	-16.8	54.2*	15.5	55.4*	28.2	32.6	73.0*	66.0*	16.1
CCCCc1ccc(-c2ccc(C)cc2O)nc1	27.4	53.1*	7.2	72.5*	-4.5	13.8	18.8	30.3	29.6	42.4	17.7
O=C(NCc1ccccc1)C1CCCN(c2cnccn2)C1 (configuration not stated)	-201.1	3.0	2.6	6.8	32.7	4.7	.	.	.	.	.
COc1cccc(C(c2c(C)[nH]n(-c3ccccc3)c2=O)c2c(C)[nH]n(-c3ccccc3)c2=O)c1O	53.7*	11.1	9.0	56.4*	12.1	56.8*	13.4	33.7	11.9	3.4	4.4
CCCCSc1nc2c(cnn2-c2ccccc2)c(=O)n1N	15.5	44.2	16.6	68.4*	-9.9	81.7*	68.8*	66.6*	88.0*	62.9*	47.9
CCOC(=O)NNc1ccccc1	24.7	5.8	-2.8	1.0	2.7	7.9	.	.	.	.	.
CCCCc1ccc(NC(=S)Nc2cccnc2)cc1	9.5	-9.5	-0.6	-6.1	2.5	-12.7	.	.	.	.	.
COc1cccc(-c2nnc(-c3ccccc3[N+](=O)[O-])o2)c1	12.8	24.5	9.5	50.0*	3.3	30.6	19.0	29.8	66.9*	47.8	30.8
Oc1cccc2ccc(/C=C/c3c(F)cccc3Cl)nc12	-33.4	85.3*	8.2	94.1*	41.0	95.3*	23.2	60.4*	37.0	63.5*	4.3
Cc1ccc(NC(=O)C(=O)NNC(=O)c2cccs2)cc1	1.3	55.0*	-3.8	41.0	3.6	56.8*	-22.8	35.6	78.8*	82.8*	17.2
COc1ccc2[nH]c(-c3ccc(C)cc3)cc(=O)c2c1	-476.6	76.7*	-6.3	73.3*	42.1	81.1*	50.6*	81.2*	94.9*	92.1*	1.9
CN1C(N)=NC(=O)/C1=C\c1ccc(Br)cc1	-5.4	-5.4	-13.7	2.9	6.2	2.0	.	.	.	.	.
O=C(N/N=C/c1ccc2ncccc2c1)c1ccco1	14.3	32.9	-4.1	66.3*	6.4	66.5*	53.4*	52.7*	83.8*	87.2*	64.5*
Cc1ccc(-c2cc(C(=O)Nc3ccccn3)c3ccccc3n2)o1	-303.8	1.0	9.7	0.8	4.8	-26.1	.	.	.	.	.
O=C(Nc1ccccc1)c1ccc(-c2ccccc2)s1	-19.0	35.1	-2.4	83.9*	-4.2	45.3	21.9	43.6	38.9	67.2*	17.4
O=C(Nc1ccccc1C(=O)N1CCCCC1)NC1CCCCC1	16.1	-14.0	-8.9	1.5	-1.9	-9.2	.	.	.	.	.
Cc1ccc(N2C(=O)c3ccccc3C2C(=O)c2cc(C)ccc2O)cc1 (configuration not stated)	9.9	-11.9	-16.9	3.7	25.7	-12.2	.	.	.	.	.
